# Calls of active or inactive are those of the source. Unless noted, no rule for the calls is given here.
# How the values were obtained:
# [1] = resazurin metabolic signal in HepG2 cells – cell-based, resazurin fluorescence, 24 h, PK04 Diversity Set, profiling panel (AID 1172); details: HepG2 viability, higher = more signal
# [2] = budding yeast growth changes without added modifier – OD600, strain BY4716, 24 h, basal condition, primary screen (AID 1173); details: S. cerevisiae BY4716 growth, OD600, 24 h; higher = more signal, called active from +8 up or from −8 down
# [3] = viability profiling in MM1S myeloma cells – cell-based, resazurin fluorescence, basal, 24 h, PK04 Diversity Set, profiling panel (AID 1174); details: higher = more signal, called active from +8 up or from −8 down;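 also: MM1S multiple myeloma cell line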
# [4] = biological target: Dihydroorotate dehydrogenase (quinone), mitochondrial (Plasmodium falciparum (isolate 3D7)) (UniProt Q08210); assay: inhibition of P. falciparum DHODH – biochemical, C-terminal His tag, absorbance 600 nm, primary screen (AID 1175); details: PfDHODH enzyme, DCIP absorbance 600 nm; higher = more signal, called active from +8 up or from −8 down;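 also: recombinant parasite enzyme with a five histidine tag at its C terminus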
# [5] = inhibition of PAO1 biofilm formation – strain PAO1, LB-PBS medium, absorbance 600 nm, primary screen (AID 1176); details: P. aeruginosa PAO1 growth/biofilm, A600, 12 h; higher = more signal
# [6] = growth modulation of vineyard yeast isolate – strain RM11-1a, OD600, basal, 24 h, primary screen (AID 1177);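 also: cultures grown under basal conditions with no added stressor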; details: S. cerevisiae RM11-1a growth, OD600, 24 h; higher = more signal, called active from +8 up or from −8 down
# [7] = growth of efflux-deficient E. coli DRC39 – strain DRC39, OD650, 24 h, E. coli filamentation inducers, primary screen (AID 1178);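 also: growth measured as culture turbidity by optical density at 650 nm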; details: E. coli DRC39 acrAB, higher = more signal, called active from +8 up or from −8 down
# [8] = growth of efflux-deficient E. coli DRC39 – strain DRC39, OD650, 48 h, E. coli filamentation inducers, primary screen (AID 1179);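 also: screen aims at cell division blockers that make cells filament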; details: E. coli DRC39 delta-acrAB growth, higher = more signal, called active from +8 up or from −8 down
# [9] = viability profiling in RPMI8226 myeloma cells – cell-based, resazurin fluorescence, basal, 24 h, PK04 Diversity Set, profiling panel (AID 1180); details: higher = more signal;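 also: RPMI8826 multiple myeloma cell line at 5000 cells per well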
# [10] = biological target: E3 ubiquitin-protein ligase XIAP (Homo sapiens) (UniProt P98170); assay: small molecules binding XIAP protein – biophysical, small-molecule microarray, fluorescence 635 nm, primary screen (AID 1181); details: higher = more signal;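 also: score merges 667 nm emission and signal to noise over triplicate slides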
# [11] = test system: XIP peptide (Xip251-270) binding; assay: XIP fragment 251-270 binding compounds – biochemical, small-molecule microarray, fluorescence 635/667 nm, 0.1 µg/mL protein, primary screen (AID 1182); details: fluorescent protein binding, 635 nm, higher = more signal, called active from +8 up or from −8 down
# [12] = test system: XIP peptide (Xip251-270); assay: compounds binding XIP fragment 251-270 – biochemical, small-molecule microarray, fluorescence 635/667 nm, 0.5 µg/mL protein, primary screen (AID 1183); details: fluorescence 635 nm, higher = more signal
# [13] = blood-stage malaria parasite viability loss – strain 3D7, DAPI fluorescence, 100 nL, primary screen (AID 1184);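 also: parasites grown inside human red blood cells in medium with human serum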; details: P. falciparum 3D7 growth, 3 d, higher = more signal
# [14] = biological target: Homeobox protein Hox-A13 (Mus musculus) (UniProt Q62424); assay: disruptors of Hoxa13 oligonucleotide interaction – biochemical, fluorescence polarization, labeled oligonucleotide, primary screen (AID 1185); details: Hoxa13:DNA binding, 15 min, higher = more signal, called active from +8 up or from −8 down
# [15] = blockers of DNA damage checkpoint Chk1 activation – imaging, HeLa, hydroxyurea, phospho-Chk1 antibody, percent positive cells, primary screen (AID 1186); details: hydroxyurea-induced phospho-Chk1 immunofluorescence imaging, higher = more signal
# [16] = blockers of DNA damage checkpoint Chk1 activation – imaging, HeLa, hydroxyurea, phospho-Chk1 nuclear intensity, primary screen (AID 1187); details: hydroxyurea-induced phospho-Chk1 immunofluorescence imaging, higher = more signal
# Sequence of Dihydroorotate dehydrogenase (quinone), mitochondrial (Plasmodium falciparum (isolate 3D7)) (Q08210 whole entry, looked up): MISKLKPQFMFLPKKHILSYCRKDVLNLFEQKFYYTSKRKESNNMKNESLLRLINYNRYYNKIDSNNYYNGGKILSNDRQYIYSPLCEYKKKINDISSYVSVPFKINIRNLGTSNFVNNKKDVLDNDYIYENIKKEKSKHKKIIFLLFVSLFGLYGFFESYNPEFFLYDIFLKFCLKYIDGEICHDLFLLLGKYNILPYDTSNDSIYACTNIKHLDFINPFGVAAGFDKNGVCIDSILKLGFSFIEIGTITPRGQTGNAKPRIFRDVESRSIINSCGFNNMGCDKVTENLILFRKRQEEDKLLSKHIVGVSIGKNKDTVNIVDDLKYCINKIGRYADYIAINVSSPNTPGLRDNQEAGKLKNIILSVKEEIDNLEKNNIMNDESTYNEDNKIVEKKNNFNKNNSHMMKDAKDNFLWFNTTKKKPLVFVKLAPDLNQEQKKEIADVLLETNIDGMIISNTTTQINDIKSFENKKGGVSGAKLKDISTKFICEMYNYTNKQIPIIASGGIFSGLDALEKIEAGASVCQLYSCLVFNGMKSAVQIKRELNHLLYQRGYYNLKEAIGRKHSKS
# Sequence of Homeobox protein Hox-A13 (Mus musculus) (Q62424 whole entry, looked up): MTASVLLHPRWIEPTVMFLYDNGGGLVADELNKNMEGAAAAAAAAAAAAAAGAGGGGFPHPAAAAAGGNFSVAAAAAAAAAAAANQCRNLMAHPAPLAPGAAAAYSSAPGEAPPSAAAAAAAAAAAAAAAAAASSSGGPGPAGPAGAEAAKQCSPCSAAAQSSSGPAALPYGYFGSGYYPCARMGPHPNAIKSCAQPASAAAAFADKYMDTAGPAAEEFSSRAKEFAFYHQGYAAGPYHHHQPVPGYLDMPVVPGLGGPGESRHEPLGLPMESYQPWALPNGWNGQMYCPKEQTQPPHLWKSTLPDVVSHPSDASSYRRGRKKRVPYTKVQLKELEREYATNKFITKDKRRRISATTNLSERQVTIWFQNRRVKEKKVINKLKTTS
# Sequence of E3 ubiquitin-protein ligase XIAP (Homo sapiens) (P98170 whole entry, looked up, the tested form may be a part): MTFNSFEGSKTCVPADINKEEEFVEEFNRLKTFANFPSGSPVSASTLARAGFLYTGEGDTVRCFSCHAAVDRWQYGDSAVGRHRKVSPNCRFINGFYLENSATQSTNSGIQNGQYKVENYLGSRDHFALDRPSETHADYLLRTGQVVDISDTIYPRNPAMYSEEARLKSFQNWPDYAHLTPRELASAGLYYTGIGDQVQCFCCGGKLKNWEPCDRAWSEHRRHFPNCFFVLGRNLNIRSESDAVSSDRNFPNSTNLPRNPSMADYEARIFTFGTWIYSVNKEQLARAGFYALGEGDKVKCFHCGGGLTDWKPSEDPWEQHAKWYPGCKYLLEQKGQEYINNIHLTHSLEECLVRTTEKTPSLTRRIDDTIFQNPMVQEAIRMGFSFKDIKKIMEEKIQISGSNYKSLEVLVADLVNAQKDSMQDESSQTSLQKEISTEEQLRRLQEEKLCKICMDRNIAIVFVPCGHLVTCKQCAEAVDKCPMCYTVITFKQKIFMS
SMILES,z-score [1],z-score [2],z-score [3],composite z-score [4],z-score [5],z-score [6],z-score [7],z-score [8],z-score [9],composite z-score [10],composite z-score [11],composite z-score [12],z-score [13],z-score [14],z-score [15],z-score [16]
O=C(CS)NCCCCCCNC(=O)[C@@H]1C[C@@H]2C(=O)N[C@@H](Cc3ccccc3)C(=O)N2[C@@H]1c1cccc(OCCO)c1,0.531,0.49 (inactive),-0.137 (inactive),-0.0547 (inactive),0.255 (inactive),0.0598 (inactive),0.051 (inactive),0.0288 (inactive),-0.549,0.0264,0.644 (inactive),0.763,1.17,-2.64 (inactive),0.835 (inactive),1.17 (inactive)
CCCC[C@H]1OB(O)C[C@H]2C1=C(COC)C[C@H]1C(=O)N(C)C(=O)[C@H]12,-0.627,-1.56 (inactive),-0.227 (inactive),-0.682 (inactive),0.118 (inactive),-1.11 (inactive),-0.748 (inactive),-0.595 (inactive),-0.45,0.144,-0.267 (inactive),-0.0711,1.5,-9 (active),0.534 (inactive),0.312 (inactive)
C=CCOC(=O)[C@H]1[C@@H]2C(=O)O[C@@H](c3ccccc3)[C@@H](c3ccccc3)N2[C@@H](c2ccc(OCCOC(=O)[C@@H]3C[C@@H]4C(=O)N[C@@H](CC(C)C)C(=O)N4[C@@H]3c3ccc(O)cc3)cc2)[C@]12C(=O)Nc1ccccc12,0.256,1.23 (inactive),-0.347 (inactive),-0.295 (inactive),2.94 (inactive),2.05 (inactive),-0.149 (inactive),-0.72 (inactive),0.169,-0.0559,1.25 (inactive),0.802,-1.66,-0.596 (inactive),0.659 (inactive),0.991 (inactive)
CN1C(=O)C2C=CC(C(O)c3ccc([N+](=O)[O-])cc3)N(N3CCCCC3)C2C1=O (stereo not given),-0.777,0.217 (inactive),-0.51 (inactive),0.0871 (inactive),0.711 (inactive),0.189 (inactive),-0.884 (inactive),-1.24 (inactive),-0.85,0.384,0.0993 (inactive),0.471,-0.114,-3.98 (inactive),-0.224 (inactive),-0.167 (inactive)
CN(C)CCCC[C@@H]1NC(=O)[C@@H]2C[C@H](C(=O)NCCCCCCN)[C@H](c3cccc(OCCO)c3)N2C1=O,-0.06,-0.543 (inactive),0.124 (inactive),-0.981 (inactive),0.187 (inactive),-1.17 (inactive),-0.459 (inactive),-1 (inactive),-0.851,0.115,1.57 (inactive),0.919,0.0561,-3.85 (inactive),-0.945 (inactive),-0.708 (inactive)
COCCOC(=O)N1C(=O)[C@@]2(c3cc(C#Cc4ccc(OC)cc4)ccc31)[C@H](c1ccc(OCCO)cc1)N1[C@H](c3ccccc3)[C@H](c3ccccc3)OC(=O)[C@H]1[C@@H]2C(=O)N1CCN(c2ncccn2)CC1,-0.107,3.4 (inactive),0.202 (inactive),-1.76 (inactive),1.9 (inactive),3.43 (inactive),0.129 (inactive),-0.312 (inactive),0.55,0.0623,0.0039 (inactive),0.695,-1.84,0.99 (inactive),0.13 (inactive),0.436 (inactive)
O=C1[C@@]23C=C(Br)[C@H](C[C@@H]2CCOC3)[C@@]12CO2,0.165,-1.85 (inactive),0.0335 (inactive),-0.0887 (inactive),0.261 (inactive),-0.0503 (inactive),0.297 (inactive),0.319 (inactive),0.428,0.188,0.792 (inactive),-0.377,1.37,0.0303 (inactive),-0.259 (inactive),-0.561 (inactive)
CCCCCN1CC=CC23O[C@@H]4/C=C\CCC(C)OC(=O)C4[C@H]2C(=O)N(C(C)CO)[C@@H]3C1=O (stereo not given in full),0.194,0.142 (inactive),-0.139 (inactive),0.005 (inactive),-0.0153 (inactive),0.449 (inactive),0.866 (inactive),0.657 (inactive),1.07,-0.127,0.176 (inactive),0.0664,-0.107,-4.77 (inactive),-0.808 (inactive),-0.732 (inactive)
CCN(CC)c1ccc(N2CC=CC34O[C@@H]5C=CCCOC(=O)C5[C@H]3C(=O)N(CCCCCCO)[C@@H]4C2=O)cc1 (stereo not given in full),0.846,-1.04 (inactive),1.55 (inactive),-0.324 (inactive),0.786 (inactive),-1.31 (inactive),1.07 (inactive),0.534 (inactive),1.04,0.127,0.0059 (inactive),0.375,-0.459,-5.73 (inactive),-0.43 (inactive),0.419 (inactive)
NC(=O)N1C(=O)C2C(C1=O)C1C=C(c3ccc(CO)cc3)C2C(c2cccs2)N1Cc1cccc(OC(F)(F)F)c1 (stereo not given),-0.532,-4.02 (inactive),-0.683 (inactive),-8.36 (active),-0.79 (inactive),-1.87 (inactive),-5.27 (inactive),-4.66 (inactive),-0.452,0.278,0.0478 (inactive),-0.814,-2.86,-1.04 (inactive),0.0422 (inactive),0.723 (inactive)
